For 19 compounds, outcome results are on record in PubChem BioAssay (NCATS).

SMILES strings stand for the structures. Records with an inconclusive call do not appear. Calls of active or inactive are those of the source. Calls follow the shape of the dose curve; as a rule, active = well fitted curve in the direction sought with a large enough effect in the main read-out, with a control signal flat (not every such curve was filed as active); inconclusive = small, poorly fitted or top-dose-only effect, or effect the other way, or a change in a side signal; inactive = no such curve, though single readings can be large or run the other way.

The test can be described thus: qHTS Validation Assay to Find Inhibitors of Chronic Active B-Cell Receptor Signaling (AID 485345). The following applies: ABC-DLBCL cells, chronic BCR signaling reporter, CBG luciferase; series mostly up to 46.1 µM. The gist of the method: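 TMD8 ABC-DLBCL cells with dox-inducible green luciferase–IκBα fusion and red native luciferase; compounds 46 uM–3 nM, 4 h at 37C with doxycycline in 0.5% FBS IMDM. Green/red ratio normalized to basal and 10 uM MG-132.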
Consider `CN(C)C(=O)/N=N/C(=O)N(C)C`, for which the compound was classed as inactive.
Under `Cc1cccc(C)c1OCC(N)C(C)C` (centres undefined) stands “inactive”; under `C=CCn1c(=O)c2c(nc(-c3ccc(S(=O)(=O)O)cc3)n2C)n(C)c1=O`, “inactive”.
For the compound `O=C(O)c1cccnc1C(=O)O`, the outcome was inactive.
Under `Cc1nc(N=Nc2cc(S(=O)(=O)O)c3cc([N+](=O)[O-])cc(S(=O)(=O)O)c3c2)c(COP(=O)(O)O)c(C=O)c1O` stands “inactive”; under `C[C@@]1(C2CCCC2)Cc2cc(OCC(=O)O)c(Cl)c(Cl)c2C1=O`, “inactive”.
Under `COc1ccc(-c2ccc(N)[n+](CCCC(=O)O)n2)cc1` stands “inactive”; under `CC(N)(Cc1ccc(O)c(O)c1)C(=O)O` (centres undefined), “inactive”; under `NCCC1CCCC(CCN)N1` (centres undefined), “inactive”.
Under `O=c1[nH]c(=O)c2nc3ccccc3nc2[nH]1` stands “inactive”; under `CCCn1c(=O)c2c(ncn2C)n(CCC)c1=O`, “inactive”.
For the compound `CC(=O)NNC(=O)N1Cc2ccccc2Oc2ccc(Cl)cc21`, the compound was called inactive.
As to `NC(Cc1cccc(-c2ccccc2CP(=O)(O)O)c1)C(=O)O` (centres undefined), the compound was classed as inactive.
The same measure for `COC(=O)C(C)(N)Cc1ccc(O)cc1` (centres undefined): “inactive”; for `NCCCCN`: “inactive”; for `C[C@@H](NCCc1ccc(O)cc1)[C@@H](O)c1ccc(O)cc1`: “inactive”.
Under `NC1C=CC=C(C(=O)O)C1` (centres undefined) stands “inactive”.
The same measure for `CCCN(CCc1ccccc1)C1CCc2c(O)cccc2C1` (centres undefined): “inactive”.
For the compound `CC1CCN=C(N)S1` (centres undefined), the result was inactive.
